Compounds with a hit are over-represented: about 4.6% of the library has one in this group of screens.
tim10-1 inh = growth inhibitors of tim10-1 mutant yeast; S. cerevisiae tim10-1 ts strain growth, BacTiter-Glo, 24 h; inhibition, % at 20 µM; hit rate 2.2% among 330,000;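 active = inhibition of at least 40%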;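 also: mutant grown at 25 °C; 0% = DMSO wells with yeast and 100% = wells holding no yeast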
NALP3 yeast inh = NALP3 inhibition in yeast; Yeast reconstituted NLRP3/ASC/caspase-1, beta-gal luminescence, 24 h; inhibition, % at 10 µM; hit rate 0.39% among 330,000;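 active = inhibition of 50% or more; inactive = inhibition below 50%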;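 also: plate controls were induced DMSO wells for no effect and uninduced yeast grown without galactose for full effect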
SKKanGAS inh = blocks kanamycin growth of S. pyogenes SKKanGAS strain | inhibition, % at 7.5 µM | hit rate 1.3% among 300,000 | AID 1662 | BacTiter-Glo, 6 h;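 active = mean replicate score, as percent of positive control median, at least 50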;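 also: strain carries kanamycin resistance gene driven by streptokinase promoter and grows in 40 µg/ml kanamycin; loss of luminescence reflects streptokinase promoter inhibition or plain growth inhibition; 0% = median of DMSO wells and 100% = positive control at its reference dose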
PfHsp90 set2 = growth inhibition of yeast expressing Plasmodium Hsp90 | S. cerevisiae expressing PfHsp90, BacTiter-Glo ATP, 48 h; yeast lacking PDR1 and PDR3 efflux regulators | hit rate 0.32% among 310,000 | inhibition, % at 9.4 µM;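 active = every replicate shows inhibition above about 80%, whatever the replicate mean, limit read from the data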;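 also: 0% = DMSO neutral controls and 100% = 20 µM radicicol positive controls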
TIM10 inh = inhibits growth of TIM10 yeast strain. S. cerevisiae TIM10 strain growth, BacTiter-Glo luminescence, 24 h. AID 463195. hit rate 1.4% among 330,000. inhibition, % at 10 µM;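 active = inhibition of 40% or more at the single tested concentration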;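 also: wild-type TIM10 isogenic control strain grown at permissive 25 °C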
tim23-1 inh = tim23-1 yeast growth inhibition | S. cerevisiae tim23-1 growth, BacTiter-Glo luminescence, 24 h | inhibition, % at 20 µM | hit rate 1.3% among 330,000;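 active = growth inhibition of the mutant yeast at or above 50%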;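 also: temperature-sensitive mutant grown at 25 °C; plate controls were DMSO-treated mutant yeast for no effect and medium wells lacking yeast for full effect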
* hit, by the source's call; · = no result given.

SMILES	tim10-1 inh	NALP3 yeast inh	SKKanGAS inh	PfHsp90 set2	TIM10 inh	tim23-1 inh
O=[N+]([O-])c1cccc(/C=C/C=N/Nc2nc(N3CCCCC3)nc(N3CCCCC3)n2)c1	24	28	13	-22	32	33
O=C(NC(=S)Nc1cccc2c(O)cccc12)c1ccccc1[N+](=O)[O-]	22	-2	7	-8	-1	13
Cc1ccc2nc(Nc3nc(-c4ccccc4)cc(=O)[nH]3)nc(C)c2c1	-18	16	95*	13	-6	-18
O=C(NNC(=O)c1ccccc1Cl)c1cccs1	-3	-3	-4	11	-6	3
COc1ccc2c(n1)Sc1nc3ccccc3nc1N2	·	·	1	89*	·	·
CCn1cc(C(=O)O)c(=O)c2cc(F)c(N3CCN(C(=S)Nc4ccc(OC)cc4)CC3)cc21	11	10	68*	15	5	-3
Cc1ccc(C(C)C)c(OCc2nn(CC(=O)c3ccc(OC(F)F)cc3)c3[n+]2CCCCC3)c1	30	0	71*	9	22	17
O=C1c2[nH]nc(-c3ccccc3O)c2C(c2cccc(Cl)c2)N1Cc1ccco1 (centres undefined)	34	3	50*	·	-5	42
Cc1c(CCOC(=O)C2C3CC4CC(C3)CC2C4)sc[n+]1CC(=O)c1ccc(Br)cc1 (centres undefined)	6	12	50*	-34	18	4
O=C(Nc1nnc(-c2ccc(F)cc2)o1)c1cccc([N+](=O)[O-])c1	34	19	84*	-80	-1	10
COc1ccc(C(=O)Nc2c3c(nn2-c2ccc([N+](=O)[O-])cc2)CS(=O)(=O)C3)cc1	12	19	52*	3	-3	6
Clc1ccc(-c2csc(Nc3ccccc3)[n+]2Cc2ccco2)c(Cl)c1	·	·	79*	12	·	·
CCCn1c(NC(=O)c2ccccc2Br)nc2ccccc21	30	4	58*	-30	-4	41
Cc1cc(C)c2c(N=NN(C)C)[nH]nc2n1	2	7	7	104*	-2	-4
COc1ccc(C(=O)N/N=C(\N)c2cc3ccccc3oc2=O)cc1	10	-15	-3	-9	-14	4
Cn1c(-c2ccc(F)cc2)cnc1NCc1cc2c(cc1[N+](=O)[O-])OCO2	9	14	1	-23	-15	-14
COc1ccc(S(=O)(=O)N2CCCCCC2)cc1NC(=O)CCCOc1ccccc1	9	13	·	17	7	2
COc1ccc(-c2coc3cc(OC(C)=O)ccc3c2=S)cc1	·	·	·	-42	·	·
CCN(CC)c1nc(Nc2ccc([N+](=O)[O-])cc2)nc(N(CC)CC)n1	13	17	65*	-8	6	22
COc1ccc(C2=CC(c3ccco3)n3ncnc3N2)cc1 (centres undefined)	24	27	·	2	15	15
Cc1cc(Br)cc(/C=N/NC(=O)c2ccc3c(c2)OCO3)c1O	-25	22	84*	2	8	22
FC(F)(F)c1ccccc1-c1nc(-c2ccncc2)no1	-47	4	-5	8	5	-9
CCc1ccc(OCC(=O)NC(NC(=S)Nc2ccc(C)cc2C)C(Cl)(Cl)Cl)cc1 (centres undefined)	-15	12	68*	·	-33	-4
CCOc1ccc(Nc2nc(N3CCCCC3)nc(N3CCCCC3)n2)cc1	4	2	62*	-28	0	27
O=C(c1cccc(C(F)(F)F)c1)c1c[nH]c(C(=O)NCC2CCCO2)c1 (centres undefined)	6	-1	-2	-20	0	5
SMILES	tim10-1 inh	NALP3 yeast inh	SKKanGAS inh	PfHsp90 set2	TIM10 inh	tim23-1 inh
CC(C)N(C(=O)C[n+]1ccsc1N)c1ccccc1	5	-6	-3	10	15	0
O=C(Nc1nnc(-c2ccccc2Cl)o1)c1ccc(S(=O)(=O)N2CCCCCC2)cc1	17	4	107*	·	25	6
O=C(COC(=O)COc1ccccc1Cc1ccccc1)Nc1cccnc1Cl	21	11	-3	16	11	26
O=C(CCC1CCCC1)c1c(O)c2ccccc2oc1=O	-13	35	54*	8	-26	1
CCc1nnc(NC(=O)C2Cc3ccccc3CN2S(=O)(=O)CC)s1 (centres undefined)	15	2	-3	-34	-30	4
O=C(CNC(=O)c1ccccc1Br)N/N=C/c1cc(Br)ccc1O	15	9	73*	19	-2	-4
CC(C)(C)N(Cc1ccccc1)C(=O)CCc1ccccc1	28	-25	-6	9	23	7
O=C1/C(=C/c2ccc(O)cc2)CCc2ccc([N+](=O)[O-])cc21	20	19	9	-62	1	2
CC1(C)OC(C(O)(c2ccccc2)c2ccccc2)[C@@H](C(O)(c2ccccc2)c2ccccc2)O1 (some centres undefined)	·	·	51*	-8	·	·
COc1cccc(N2C(N)=NC(N)=NC2(C)C)c1	-16	-6	95*	7	2	5
CCOCCn1c(C)c(C(=O)OCC)c2cc(O)c3ccccc3c21	-2	20	·	9	8	11
COc1cccc(NC(=O)N2CCN(c3nc(-c4cccc(OC)c4)cs3)CC2)c1	8	24	34	14	24	32
Cc1[nH]c2ccccc2c1/C=N/Nc1nc2ccccc2[nH]1	6	20	61*	1	-29	9
COc1ccccc1-n1c(SCC(=O)NC2CCS(=O)(=O)C2)nc2cc([N+](=O)[O-])ccc21 (centres undefined)	10	1	2	-23	7	3
COc1ccc2[nH]cc(CCNC(=O)CS(=O)(=O)Cc3ccccc3)c2c1	7	13	0	20	4	9
O=C(N/N=C(\c1ccccc1)c1cccnc1)c1cccc(F)c1	27	45	95*	·	14	37
Cc1nn(CC(=O)Nc2ccc(Br)cc2F)c(=O)c2cccn12	-14	13	4	-14	1	-4
Cc1c(C(=O)Nc2nccs2)sc2nc(-c3cccs3)cc(C(F)(F)F)c12	0	12	95*	·	-2	7
C=CCN(C(=O)c1ccc(Cl)cc1)c1ccccc1C(=O)NCC(=O)O	4	8	-1	-5	4	4
CN1N=C(C(=O)N=c2sc3ccccc3n2C)CCC1=O	·	·	·	-13	·	·
CCN(CC(=O)Nc1ccccc1C(F)(F)F)C(=O)c1cc(-c2ccccc2)nn1-c1ccccc1	15	17	51*	0	8	28
COc1ccccc1N1CCN(C(=O)c2ccc(N3CCCC3=O)cc2)CC1	5	12	-1	-21	14	13
COc1cc(/C=C(\C#N)C(=O)N2CCCCC2)ccc1O	33	6	3	-24	18	34
CCOC(=O)C1=C(N)c2ccccc2CC1C1CCCC1 (centres undefined)	-5	11	55*	7	-38	10
